# Bioassay records as filed in PubChem BioAssay.
# PMP22 txn – Cell-based coincidence reporter assay to measure PMP22 gene transcription in S16 Pmp22-F2sN cells - Primary screen; actives 2% (n = 43,000); Potency, µM (titrated, usually from 57.5 µM), for the others: top-dose activity change, negative = inhibition, usual class: inhibitors; S16 Pmp22-F2sN Schwann cells, FLuc/NLuc coincidence luminescence, 24 h; active = clear falling dose curves in both reporters; inconclusive = both reporters move, but less clearly or upward; inactive = either reporter flat; the % is the NLuc reporter signal; note: potency is the fitted concentration of half-maximal effect; % is set by controls: 0 for no effect and ±100 for the full control effect
#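 Rat S16 Pmp22-F2sN cells, 500-1,000/well in phenol red-free DMEM + 10% FBS, compound-treated 24 h (37C, 5% CO2). Luminescence: FLuc read, Stop&Glo added, NLuc read.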
# mTORC1 inh – Acumen qHTS Assay for Inhibitors of the mTORC1 Signaling Pathway in MEF (Tsc2-/-, p53-/-) Cells: Sytravon | Tsc2-/- p53-/- MEF, phospho-rpS6 immunofluorescence/PI, 24 h | Potency, µM (highest dose often 38.3 µM), for the others: top-dose activity change, negative = inhibition, actives largely listed as inhibitors | actives 0.78% (n = 44,000);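 note: potency is the fitted concentration of half-maximal effect; plate controls were DMSO for no effect and rapamycin for full effect; nearly all actives have a fitted effect of over 50% in size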
#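 Read-out: phospho-S6 Alexa-488 intensity over PI intensity per well, scored as % active cells using thresholds from rapamycin (7.5 nM) and DMSO controls. Tsc2-/-, p53-/- MEFs exposed to compound for 24 h; PI cell count recorded as viability.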
# OvCa metastasis – Primary qHTS assay for Inhibitors of ovarian cancer metastasis using an organotypic tumor microenvironment (TME) model. SKOV3ip1-GFP adhesion/invasion on 3D omental model, fluorescence. Potency, µM (doses to about 45.8 µM), for inactives: at the top dose activity change, negative = inhibition, hits mostly inhibitors. actives 0.1% (n = 46,000);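 note: potency is the fitted concentration of half-maximal effect; plate controls were DMSO wells for no effect and tomatine positive control wells for full effect; nearly all actives have a fitted effect of over 65% in size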
#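 A 3D layer of primary human omental fibroblasts, mesothelial cells, fibronectin and collagen I, grown 48 hr, received SKOV3ip1-GFP cells in serum-free medium plus compounds at 0.36-46 umol/L. After 2 hr RT and 16 hr 37 C, fixed adherent GFP cells were counted; normalized to DMSO and tomatine.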
# S16 viability – Cell viability qHTS assay in S16 Pmp22-F2sN cells. S16 Pmp22-F2sN Schwann cells (luciferase reporters placed in the Pmp22 gene) viability, CellTiter-Glo, 24 h. Potency, µM (top dose mostly 57.5 µM), for the others: at the top dose activity change, negative = cytotoxicity, actives largely listed as cytotoxic. actives 0.48% (n = 43,000); note: potency is the fitted concentration of half-maximal effect; % is set by controls: 0 for no effect and ±100 for the full control effect; nearly all actives have a fitted effect of over 65% in size
#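 CellTiter-Glo counter-screen, qHTS, 1536-well. Cells: S16(c9) Pmp22-F2sN, 500-1,000/well in DMEM + 10% FBS. Cpd 23 nL pin transfer, 24 h, 37C/5% CO2. Read: luminescence, CCD imager.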
# p53null 32C tox – qHTS Screen for Compounds that Selectively Target Cancer Cells with p53 Mutations: Cytotoxicity of p53 Null Cells at the Permissive Temperature; Potency, µM (doses to about 46.1 µM), for the others: top-dose activity change, negative = cytotoxicity, actives largely listed as cytotoxic; AID 903, 2007; actives 0.62% (n = 55,000); H1299-neo p53 null cells, ATP luminescence, 24 h, 32C;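 note: potency is the fitted concentration of half-maximal effect; 0% = DMSO only and -100% = full killing by 100 µM tamoxifen; nearly all actives have a fitted effect of over 55% in size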
#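 Cells lacking p53 (H1299-neo) are plated at 600 per well and allowed to settle overnight at 37C. Test compounds (up to 46 uM) are added and held 24 hours at 32C, then ATP is quantified by luminescence.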
# p53null 39C kill – qHTS Screen for Compounds that Selectively Target Cancer Cells with p53 Mutations: Cytotoxicity of p53 Null Cells at the Nonpermissive Temperature; actives 0.97% (n = 55,000); Potency, µM (series often up to 46.1 µM), inactives show top-dose activity, negative = cell killing, usual class: cytotoxic; AID 904, 2007; H1299 p53-null (neo) cells, 39C, ATPlite viability, 24 h;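 note: potency is the fitted concentration of half-maximal effect; 0% = DMSO only and -100% = full killing by 100 µM tamoxifen; nearly all actives have a fitted effect of over 50% in size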
#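 Cells seeded at 600/well, 37C overnight. Compound added (up to 46 uM), plates shifted to 39C for 24 hr. ATPlite added, luminescence read after 20 min at room temperature.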
# NLuc saturating – Biochemical NLuc saturation counterscreen for small molecule modulators of PMP22 gene expression - Nano-Glo assay. shares compounds with PMP22 txn. Potency, µM (top dose mostly 57.5 µM), inactives show at the highest dose activity change, negative = inhibition, actives largely listed as inhibitors. actives 4% (n = 690). AID 1508638, 2021. Secreted NLuc enzyme (filtered S16 cell medium), Nano-Glo luminescence; note: potency is the fitted concentration of half-maximal effect; % is set by controls: 0 for no effect and ±100 for the full control effect
# NLuc Km counter – Biochemical coelenterazine-based NLuc counterscreen for small molecule modulators of PMP22 gene expression - Km assay; shares compounds with PMP22 txn; secreted NLuc enzyme, coelenterazine luminescence, Km conditions; Potency, µM (top dose mostly 57.5 µM), inactives show at the top dose activity change, negative = inhibition, hits mostly inhibitors; actives 5% (n = 690); note: potency is the fitted concentration of half-maximal effect; % is set by controls: 0 for no effect and ±100 for the full control effect
# FLuc counter – Biochemical FLuc counterscreen for small molecule modulators of PMP22 gene expression; purified P. pyralis FLuc, luminescence, 10 min; 690 tested, under 10 active; Potency, µM (highest dose often 57.5 µM), without a hit: top-dose activity, negative = inhibition, most hits filed as inhibitors; shares compounds with PMP22 txn; note: % of control where 0% means no effect
# Target sequence (P08659 whole entry, looked up): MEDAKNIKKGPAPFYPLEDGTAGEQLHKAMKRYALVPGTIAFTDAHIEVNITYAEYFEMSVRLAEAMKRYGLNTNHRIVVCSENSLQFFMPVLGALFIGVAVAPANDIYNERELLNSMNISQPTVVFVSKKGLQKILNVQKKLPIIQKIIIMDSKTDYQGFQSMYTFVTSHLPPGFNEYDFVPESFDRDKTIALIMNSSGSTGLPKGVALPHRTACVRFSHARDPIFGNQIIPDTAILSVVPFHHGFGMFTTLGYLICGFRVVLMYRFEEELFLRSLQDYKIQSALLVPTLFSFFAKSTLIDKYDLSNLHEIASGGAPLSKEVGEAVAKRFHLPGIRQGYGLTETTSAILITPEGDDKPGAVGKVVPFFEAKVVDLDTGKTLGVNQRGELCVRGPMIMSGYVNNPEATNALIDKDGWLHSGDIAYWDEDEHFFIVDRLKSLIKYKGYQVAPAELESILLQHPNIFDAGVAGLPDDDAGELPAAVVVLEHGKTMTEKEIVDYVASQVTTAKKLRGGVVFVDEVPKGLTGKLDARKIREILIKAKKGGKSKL
# S16 F2sN tox cnf – Cell viability qHTS assay in S16 Pmp22-F2sN cells - Confirmatory screen. actives 7% (n = 690). Potency, µM (doses to about 57.5 µM), for the others: at the top dose activity change, negative = viability loss, most hits filed as cytotoxic. S16 Schwann cells viability, CellTiter-Glo ATP luminescence, 24 h. shares compounds with PMP22 txn. AID 1508641, 2021; note: potency is the fitted concentration of half-maximal effect; % is set by controls: 0 for no effect and ±100 for the full control effect
# PMP22 txn cnf – Cell-based coincidence reporter assay to measure PMP22 gene transcription in S16 Pmp22-F2sN cells - Confirmatory screen; Potency, µM (highest dose often 57.5 µM), for the others: at the top dose activity change, negative = inhibition, usual class: inhibitors; actives 22% (n = 690); shares compounds with PMP22 txn; S16 Schwann cells Pmp22-F2sN, dual luciferase, 24 h; AID 1508646, 2021; active = clear falling dose curves in both reporters; inconclusive = both reporters move, but less clearly or upward; inactive = either reporter flat; the % is the FLuc reporter signal; note: potency is the fitted concentration of half-maximal effect
# PMP22 prot conf – Cell-based HiBiT reporter assay to measure PMP22 protein expression in S16 Pmp22-HiBiT cells - Confirmatory screen; Potency, µM (titrated, usually from 27.9 µM), without a hit: at the top dose activity change, negative = inhibition, actives largely listed as inhibitors; S16 Schwann cells Pmp22-HiBiT, luminescence, 48 h; shares compounds with PMP22 txn; 95 tested, under 10 active
# Starred values were filed as active, the others as inactive; i = inactive; ? = inconclusive; . = no result shown. In the library only some 3% were active in any assay of this set; here they are far more common. Unless noted, calls come from the whole dose curve; as a rule, active = well fitted curve in the direction sought with a large enough effect; inconclusive = small, poorly fitted or top-dose-only effect, or another doubt; inactive = no such curve, though single readings can be large; an effect the other way counts as inactive or inconclusive.
SMILES,PMP22 txn,mTORC1 inh,OvCa metastasis,S16 viability,p53null 32C tox,p53null 39C kill,NLuc saturating,NLuc Km counter,FLuc counter,S16 F2sN tox cnf,PMP22 txn cnf,others
C#C[C@]1(O)C=C[C@@H]2[C@@H]3CCC4=CC(=O)CC[C@@H]4[C@H]3CC[C@@]21CC,.,.,-4%,.,.,.,.,.,.,.,.,
CN1CCN(c2oc(-c3ccc(COc4ccccc4)o3)nc2C#N)CC1,35%,-14%,-21%,0%,-12%,-17%,.,.,.,.,.,
COc1ccc2c(c[n+](C)c3c4cc5c(cc4ccc23)OCO5)c1OC,.,.,23µM*,.,.,.,.,.,.,.,.,
Cc1ccc(CNC(=O)c2ccc(Nc3nc4ccccc4n4nnnc34)cc2)cc1,8µM*,?,1%,?,3%,-7%,-5%,-1%,-15%,?,9.9µM*,PMP22 prot conf=?
CCN1C[C@]2(OC(=O)c3ccccc3NC(C)=O)CC[C@H](OC)[C@@]34[C@H]5CC6[C@@H](OC)C[C@](O)(C(C[C@@H]23)[C@@H]14)[C@@]5(O)[C@@H]6OC,.,.,-1%,.,.,.,.,.,.,.,.,
CCOc1ccc2nc(NC(=O)c3cccn(Cc4ccc(C)cc4)c3=O)sc2c1,-23%,-5%,-1%,11%,-4%,26%,.,.,.,.,.,
COc1cccc(-n2c(SCC(=O)c3ccc(Cl)cc3)nc3c([nH]c4ccccc43)c2=O)c1,10µM*,-5%,4%,?,?,18%,1%,4%,-6%,?,11µM*,PMP22 prot conf=-16%
C=C[C@@H]1CN2CCC1C[C@@H]2[C@@H](O)c1ccnc2ccccc12 (stereo partly drawn),.,.,-15%,.,.,.,.,.,.,.,.,
CCCOC(=O)c1c(C)oc2c1cc(NS(=O)(=O)c1ccc(OCC)cc1)c1ccccc12,8.9µM*,?,i,1%,-4%,?,-6%,3%,-7%,12%,?,
CCc1c(C(=O)C(N)=O)c2c(OCC(=O)O)cccc2n1Cc1ccccc1,.,.,9%,.,.,.,.,.,.,.,.,
Cc1oc(-c2ccccc2Cl)nc1CN1C(=O)CN=C(c2ccccc2)c2cc(Cl)ccc21,?,-8%,1%,?,11%,-9%,.,.,.,.,.,
